The whole screen tested about 48,000 compounds, of which about 13,000 (27%) showed an effect of 50% or more. Some of the results follow.
The compounds below were run on Wolbachia pipientis (assay: Anti-Wolbachia Cell-Based Screen). Conditions: 5 µM.
Type: functional
Design: scale not given: in the data most compounds retested in dose-response had high values

Structure (SMILES) | Percent Effect
O=C(O)c1cc(-c2cccs2)nc2c(Br)cnn12 | 100.3%
O=C(NC[C@H]1OC[C@@H](NCc2ccccn2)[C@@H]1O)c1ccncc1 | -10.69%
Cc1cc(C(=O)N2CCc3nnc(N(C)C)cc3C2)c(C)n1C1CC1 | 2.988%
Cc1cnn(C2CN(CC(O)c3ccc(F)cc3)C2)c1 (stereo unspecified) | 3.544%
CC(C)NC(=O)c1cnc(Sc2nccn2C)c(Cl)c1 | 7.154%
Cc1cc(NC(=O)CNc2cccc(C(=O)N3CCCC(O)C3)c2)no1 (stereo unspecified) | -4.959%
CCCS(=O)(=O)N1CCOCC2(CCN(c3ccccn3)C2)C1.O=C(O)C(F)(F)F (stereo unspecified) | -9.194%
Cc1ccc(CN(C)C(=O)Cn2nc(-c3ccc(F)cc3)oc2=O)cc1 | -26.69%
CCN(CC)S(=O)(=O)c1ccc(CNC(=O)c2cc(C)on2)cc1 | 15.58%
CN(C)C(=O)CN1CCCc2c(F)cc(Br)cc21 | 1.685%
CN(Cc1ccccc1CN1CCCC1)C(=O)c1c[nH]c(=O)[nH]1 | 14.99%
COCCc1noc(CN2CCCC2Cn2nc(C)cc2C)n1 (stereo unspecified) | 100.2%
CN1CCCC1c1nccnc1-c1ccc(C(=O)O)cc1 (stereo unspecified) | 141.8%
Cn1c(CCCNC(=O)Nc2cn[nH]c2)nc2ccccc21 | -21.13%
CCn1cnnc1C1CCN(C(=O)c2ccc(C(=O)OC)s2)CC1 | -1.592%
CCCn1c(NC(=O)CNC(=O)OCC)nc2ccccc21 | -6.336%
CCS(=O)(=O)N1CCCC(c2nccn2Cc2ccccn2)C1 (stereo unspecified) | -4.348%
Cc1ccc(CN(CCCO)Cc2nc3ccccc3[nH]2)s1 | -7.789%
CC[C@@H]1N(Cc2nccs2)CCC[C@]12CCC(=O)N2C.O=C(O)C(F)(F)F | 109.2%
CN(C)c1nc2c(c(N3CCC4(CC3)CNC(=O)C4)n1)CCCC2 | 100.7%
CC(=O)N1CCC(NC2(Cc3cc(CC(C)C)on3)COC2)CC1 | 8.31%
Cc1noc(C)c1C(=O)N1CCCC1c1c(C)nn(C)c1Cl (stereo unspecified) | 2.958%
COc1ccnc(NCc2ccccc2Cn2cccn2)n1 | 13.47%
Cc1nc(-c2ccccc2F)sc1C(=O)N1CCN(C)CC1 | 3.843%
Cc1noc2ncc(S(=O)(=O)Nc3cc(CC(C)(C)C)[nH]n3)cc12 | -3.68%
CN(C)C(=O)CN1CCCC(CCCc2ccccn2)(C(N)=O)C1 (stereo unspecified) | 83.83%

Structure (SMILES) | Percent Effect
COc1c(C2CCCN2Cc2nnc(C3CC3)n2C)c(C)nn1C (stereo unspecified) | 1.396%
COc1ccc(C(C(=O)O)N(C)CCN2CCCC2)cc1F (stereo unspecified) | 3.754%
CN(Cc1ccsc1)C(=O)Nc1ccc(S(=O)(=O)N(C)C)cc1 | 5.237%
Cc1cc(CN2C[C@H]3CC[C@@H]2CN(Cc2c(C)noc2C)C3)ccc1F | -0.5585%
O=C([C@H]1CCCO1)N1CCc2ncnc(NC3CC3)c2CC1 | 1.456%
Cc1ncsc1CCN(C)Cc1ccc(Br)o1 | 8.382%
COc1ccc(C(C)N2CCC(CO)CC2)cc1Cl (stereo unspecified) | 2.465%
Cc1ccc(F)cc1NC(=O)NCC(C)N1CCOCC1 (stereo unspecified) | 9.148%
CC(C)CC(=O)Nc1cc(C(=O)N(C)C(C)C)ccc1Cl | -13.72%
Cn1cc(C(=O)N2CCCC(n3cncn3)C2)ccc1=O (stereo unspecified) | -4.437%
O=C(Cc1ccccn1)N1CCN(C(=O)c2cccc3[nH]ncc23)CC1 | 0.8571%
COc1ccccc1NC(=O)Cc1c(C)nc2c(c1C)c(=O)[nH]n2C | -0.4507%
COCCC(=O)N1CCC(Nc2ncc(Br)cn2)CC1 | -2.915%
O=C1COC2(CCN(c3ncccn3)CC2)CN1c1ccsc1 | 18.21%
COc1ccccc1[C@@H]1CN(Cc2cnc(N(C)C)nc2)C[C@H]1C(=O)O | -3.277%
CC(C)C(=O)N1CCN(Cc2ccccn2)CC2(CC(=O)N(C)C2)C1.O=C(O)C(F)(F)F.O=C(O)C(F)(F)F (stereo unspecified) | 98.24%
CN(C)Cc1nnc(C2CCCN(c3nccc4ccccc34)C2)n1C (stereo unspecified) | 5.407%
CC1c2ncc(Cn3cncn3)n2CCN1C1CCOCC1.O=C(O)C(F)(F)F (stereo unspecified) | -16.95%
CC(C)c1nnc2n1CCN(C(=O)c1cc3cc(F)ccc3[nH]1)C2 | 98.88%
CCOc1nc2cnccc2n(CC(=O)NCc2ccco2)c1=O | 96.93%
COc1ccc(C2C3=C(COC3=O)Nc3[nH]nc(C)c32)cc1OC (stereo unspecified) | 3.297%
Cc1cc(S(=O)(=O)Nc2cccc(I)c2)sc1C(=O)O | 5.422%
O=C(c1ccccc1)N1CC[C@H]2C[C@H](c3nnc(C4CC4)o3)O[C@@H]2C1 | 87.37%
CC1c2cccn2CCN1S(=O)(=O)N1CCCCCC1 (stereo unspecified) | -11.34%
O=C(O)C(F)(F)F.O=C1CCC2(CCCN(Cc3ccccc3F)C2)N1CC1CC1 (stereo unspecified) | -58.45%
Cc1ccsc1CN(C)CCc1scnc1C | 3.291%

Structure (SMILES) | Percent Effect
O=C(CS(=O)(=O)Cc1cc(Cl)c2c(c1)OCO2)N1CCCC1 | 112.9%
Cc1cc(NC(=O)c2ccc(C)c(F)c2)[nH]n1 | 2.098%
O=C(CCCc1ccccc1)N1CCC(Nc2cccnn2)CC1 | 109.6%
O=C(CN1C(=O)CCC1=O)N1CCC(S(=O)(=O)Cc2ccco2)CC1 | 3.229%
CN(C)CCn1ccnc1C1CCCN(c2nccc3ccccc23)C1 (stereo unspecified) | -1.132%
O=C(NC[C@H]1OC[C@@H]2CCN(C(=O)c3ccco3)C[C@@H]21)C1CC1 | -4.179%
CCN(Cc1ccncc1)c1cc(C2CCN2C(C)=O)nc(C)n1 (stereo unspecified) | 128.1%
CN(c1ccc(CNC(=O)c2c[nH]c(=O)c(Cl)c2)cc1)C1CCCCC1 | 0.5041%
O=C(O)C(F)(F)F.c1ccc(N2CCCC3(COCCN(c4nccs4)C3)C2)nc1 (stereo unspecified) | -9.014%
CSCCC(=O)N1CCCC(n2ccnc2)C1 (stereo unspecified) | 98.51%
CS(=O)(=O)c1ccc(CNC(=O)NCc2cc[nH]n2)cc1 | 1.077%
c1cnnc(NCC2CN(CCN3CCCCC3)CCO2)c1 (stereo unspecified) | -1.688%
CS(=O)(=O)NCc1cn2c(n1)CN(Cc1ccoc1)CC2.O=C(O)C(F)(F)F | 2.843%
COc1cc(C)ccc1OCc1nc(C(=O)N2CCC(C)CC2)co1 | -9.42%
O=C(NCCn1ccnc1-c1cc2n(n1)CCNC2)c1ccncc1 | -6.247%
CC(C)=CCN1CCC(c2nccn2Cc2cscn2)CC1 | 3.314%
O=C(C1CCCO1)N1CCc2nnc(Cn3cccc3)n2CC1 (stereo unspecified) | -14.83%
COc1ccc(Oc2nccc3occc23)cc1CN1CCCC1 | 7.902%
CCn1cnnc1CNC(=O)NC(c1ccccc1)C1CCCC1 (stereo unspecified) | 9.923%
CC(C)c1cc(C(=O)NCC2(C(N)=O)CCOCC2)nn1C(C)(C)C | -12.39%
CN(C)c1ccc2c(c1)CN(C(=O)c1cnccn1)C2c1cnco1 (stereo unspecified) | 6.67%
Cc1ncc(CNC(=O)CCc2ccccc2F)c(C2CCCN2C)n1 (stereo unspecified) | 94.99%
Cc1cc(NCCCNS(C)(=O)=O)nc2ccccc12 | -15.92%
COc1cc(-c2n[nH]c(CCN)n2)cc(OC)c1OC | 136.2%
NC(=O)c1cccc2nc([C@H]3CCN(Cc4ccccn4)C3)[nH]c12 | -3.203%
Cn1ccnc1CN1CCc2c(COCC3CC3)nn(C)c2C1 | 104.2%

Structure (SMILES) | Percent Effect
CCC(=O)N1CCC2(CC1)C(c1cccnc1)CC(=O)N2CCOC.O=C(O)C(F)(F)F (stereo unspecified) | 110.5%
Cc1ncccc1CNC(CCO)C1CCCCC1 (stereo unspecified) | 3.816%
COCc1nc2n(n1)CCCC2Nc1nc(C)ns1 (stereo unspecified) | -20.01%
Cc1cccc(S(=O)(=O)N2Cc3c(CN(C)C)nn(C)c3C2)c1 | -7.774%
Cc1cc(C(=O)NC2CCN(C(=O)Nc3cccnc3)CC2)c(C)o1 | 20.93%
CCn1cc(NC(=O)Nc2ccc3c(c2)OCCO3)cn1 | 131.1%
COC(=O)CN1CCN(c2nc3c(s2)c(C)nn3C)C(C)C1=O (stereo unspecified) | -10.29%
CC(C)c1n[nH]c(C2CN(Cc3nnc(C4CC4)n3C)CCO2)n1 (stereo unspecified) | 4.048%
CCc1cc(CNC(=O)N(C2CC2)C(C)c2ccco2)[nH]n1 (stereo unspecified) | -14.67%
Cc1ccc(C(NC(=O)CCNC(=O)c2ccoc2)C(F)(F)F)cc1 (stereo unspecified) | 20.44%
CC(C(=O)N1CCC(c2[nH]ncc2-c2ccccc2)CC1)n1cncn1 (stereo unspecified) | 96.41%
Cc1cnn(CC2CCCN2Cc2nc3ccccc3n2C)c1 (stereo unspecified) | 0.7122%
O=C1N(Cc2cccc(F)c2F)CCCC1(O)CNCC1CCCCC1 (stereo unspecified) | -14.65%
Cc1nc(-c2ccc(C(=O)O)cc2)cc(C2CCN(C(C)C)CC2)n1 | 130.3%
Cc1noc2nc(C3CCCN(Cc4cccnc4)C3)cc(C(F)F)c12 (stereo unspecified) | 110%
CN(CCC(F)(F)F)C(=O)C1CCCN1C(=O)OC(C)(C)C (stereo unspecified) | 12.15%
CCc1cnc(C)nc1N(C)CCCc1cnn(C)c1 | 93.68%
COc1ccc2c(c1)OC1(CCN(Cc3cccc(C)c3)CC1)CC2=O | 101.2%
CC(=O)c1cccc(OCCCC(=O)N(C)C2CCN(C)CC2)c1 | -6.579%
O=C(O)c1ccc(S(=O)(=O)Nc2cccc(CC(F)(F)F)c2)c(F)c1 | -7.999%
CNC(=O)CN(C)c1cncc(OCc2ccccc2)n1 | -7.002%
CCOc1nc2cccnc2n(CC(=O)NCCOC)c1=O | -3.624%
COc1ccc2cccc(CC(=O)NCCc3n[nH]c(=O)[nH]3)c2c1 | -7.606%

Source: ChEMBL document CHEMBL3988442, “University of Dundee, Small-Polar-MMV Screening Library” (2021)
